Inconclusive results are not listed. Active and inactive are the calls of the source. Unless noted, the call rests on the fitted dose curve; in most records, active means well fitted curve in the direction sought with a large enough effect in the repeat runs; inconclusive means weak or mixed curves; inactive means no such curve, though single readings can be large; an effect the other way counts as inactive or inconclusive.
How the values were obtained:
[1] = qHTS assay to identify small molecule HDAC inhibitors (AID 1259364);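 further: wild-type HCT-116 cells with endogenous class I/II HDAC activity; top concentration of the series differs between compounds; nearly all actives have a fitted effect of over 45% in size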
How it was run: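 Cells (HCT-116, wild type) are seeded at 1,500 per well, incubated overnight, treated with compound in DMSO for 2 hr, then developed with HDAC-Glo I/II reagent for 30 min at room temperature.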

[2] = qHTS assay to identify small molecule HDAC inhibitors - cell viability counter screen (AID 1259365); further: series mostly up to about 92 µM; nearly all actives have a fitted effect of over 50% in size
How it was run: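 HCT-116 (wild type), 1,500 cells/well, overnight 37C/5% CO2; compound in DMSO 2hr; CellTiter-Glo 30min RT; luminescence read.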

[3] = qHTS assay to identify small molecule agonists of the sonic hedgehog signaling (Shh) pathway - cell viability counter screen (AID 1259366); further: nearly all actives have a fitted effect of over 50% in size
How it was run: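 CellTiter-Fluor fluorescence read-out, 1 hr at 37C, added after 23hr compound exposure. Cells: 3T3 Gli1-Luc, an NIH/3T3 clone with stably integrated Gli1-Luc reporter, plated 4hr before compound.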

[4] = qHTS assay to identify small molecule antagonists of the sonic hedgehog signaling (Shh) pathway - cell viability counter screen (AID 1259367); further: nearly all actives have a fitted effect of over 55% in size
How it was run: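 Tox21 library chemicals were tested on a Gli1-Luc NIH/3T3 clone (2,000 cells/well) stimulated by conditioned medium; viability was quantified as fluorescence from CellTiter-Fluor reagent added at 23 hr.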

[5] = qHTS assay to identify small molecule agonists of the sonic hedgehog signaling (Shh) pathway (AID 1259368; calls by dose curve;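 further: NIH/3T3-derived 3T3Gli1-Luc cells carrying a stable Gli1-driven firefly luciferase reporter; series mostly up to about 92 µM; nearly all actives have a fitted effect of over 15% in size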)
How it was run: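 Cells of a mouse NIH/3T3 clone stably expressing luciferase under the Gli1 transcriptional response element are exposed to test chemicals for 24 hr at 37 C. Pathway activation is detected as a rise in luminescence.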

[6] = qHTS assay to identify small molecule antagonists of the sonic hedgehog signaling (Shh) pathway (AID 1259369; calls by dose curve; further: nearly all actives have a fitted effect of over 45% in size)
How it was run: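 Cells are plated and held 4hr at 37 C, compounds (DMSO) are pinned in, conditioned medium is added to stimulate the pathway, and after 24hr luciferase reagent is added for 30min before luminescence is read.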

[7] = biological target: Estrogen receptor beta (Homo sapiens) (UniProt Q92731); test: qHTS assay to identify small molecule agonists of the estrogen receptor beta (ER-beta) signaling pathway (AID 1259377; active means well fitted activation curve with a large enough effect in the signal ratio in the repeat runs, not every such curve was filed as active; the % refers to the signal ratio)
How it was run: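 Beta-lactamase reporter readout: fluorescence of LiveBLAzer B/G FRET substrate after 2 h at room temperature, following 16 h compound treatment of ER-beta-UAS-bla HEK293T cells at 37C in 2% charcoal-stripped FBS medium.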

[8] = biological target: Estrogen receptor beta (Homo sapiens) (UniProt Q92731); test: qHTS assay to identify small molecule antagonists of the estrogen receptor beta (ER-beta) signaling pathway (AID 1259378; active means well fitted inhibition curve with a large enough effect in the signal ratio in the repeat runs, not every such curve was filed as active; the % refers to the signal ratio)
How it was run: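 ER-beta-UAS-bla HEK293T cells in 2% charcoal-stripped FBS medium treated with compound plus 1nM final 17-beta-estradiol for 16 hr at 37C. Beta-lactamase reporter read by FRET substrate fluorescence after 2 hours at room temperature.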

[9] = qHTS assay to identify small molecule agonists of the androgen receptor (AR) signaling pathway in the presence of an antagonist - cell viability counter screen (AID 1259379);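 further: MDA-kb2 human breast cancer cells carrying an MMTV luciferase reporter; series mostly up to about 92 µM; nearly all actives have a fitted effect of over 25% in size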
How it was run: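 Cytotoxicity is assessed by CellTiter-Fluor in MDA-kb2 cells carrying an MMTV-driven luciferase reporter. Cells receive 3.0uM nilutamide plus compounds at 15 concentrations and incubate 16 hr at 37C without CO2 before fluorescence reading.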

[10] = qHTS assay to identify small molecule agonists of the estrogen receptor beta (ER-beta) signaling pathway - cell viability counter screen (AID 1259380); further: nearly all actives have a fitted effect of over 30% in size
How it was run: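 Cytotoxicity is measured in parallel with the reporter screen: after 16 hr compound exposure at 37C and a 2 hr LiveBLAzer step, CellTiter-Glo is added to the same ER-beta-UAS-bla HEK293T wells and luminescence read after 30 min.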

Measured: Potency

Estrogen receptor beta (Homo sapiens), sequence (Q92731 whole entry, looked up): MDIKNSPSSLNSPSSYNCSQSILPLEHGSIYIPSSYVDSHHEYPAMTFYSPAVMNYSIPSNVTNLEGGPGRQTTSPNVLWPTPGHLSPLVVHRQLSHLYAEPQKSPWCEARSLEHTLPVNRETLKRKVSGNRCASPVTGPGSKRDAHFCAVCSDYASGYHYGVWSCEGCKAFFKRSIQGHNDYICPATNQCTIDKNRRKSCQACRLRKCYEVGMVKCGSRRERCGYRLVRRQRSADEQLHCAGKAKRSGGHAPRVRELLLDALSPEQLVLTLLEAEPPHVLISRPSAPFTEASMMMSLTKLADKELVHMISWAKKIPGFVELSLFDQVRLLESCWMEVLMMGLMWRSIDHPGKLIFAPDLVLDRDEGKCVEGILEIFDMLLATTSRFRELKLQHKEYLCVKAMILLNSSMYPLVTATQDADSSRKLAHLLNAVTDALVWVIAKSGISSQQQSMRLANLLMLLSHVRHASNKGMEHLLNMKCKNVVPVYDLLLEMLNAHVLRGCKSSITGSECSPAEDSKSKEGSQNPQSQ

C=C[C@@H](C)CCC=C(C)C
inactive: all assays above

CCCCCCCCC(=O)OCC
inactive: all assays above

CC(C)(C)NCCO
inactive: all assays above

O=CN1CCOCC1
not listed: [8] | [9] | [10]
inactive: all other assays above

CN(C)CCCNCCC#N
not listed: [10]
inactive: all other assays above

CCCCC/C=C/CC(=O)OC
inactive: all assays above

Nc1cc(C(=O)O)ccc1Cl
inactive: all assays above

CCCCCCCC[Si](OCC)(OCC)OCC
not listed: [9] | [10]
inactive: all other assays above

NC(=O)NC(=O)Cc1ccccc1
not listed: [9] | [10]
inactive: all other assays above

CC(C)SCc1ccco1
inactive: all assays above

C=CCOc1c(Br)cc(C(C)(C)c2cc(Br)c(OCC=C)c(Br)c2)cc1Br
inactive: all assays above

CCCOC(=O)CCCCC(=O)OCCC
inactive: all assays above

CC(C)C(=O)Nc1cccc(C(F)(F)F)c1
inactive: all assays above

CC(C)COC(=O)CC(C(=O)OCC(C)C)S(=O)(=O)O (stereo not drawn)
inactive: all assays above

CCCC(C)CC (stereo not drawn)
inactive: all assays above

CCC(CO)CO
not listed: [10]
inactive: all other assays above

CCCCC[Si](OCC)(OCC)OCC
inactive: all assays above

C/C=C(\C)C(=O)OCC/C=C\CC
inactive: all assays above

O=C1OC(=O)c2ccccc21
inactive: all assays above

O=S(=O)(O)c1cc(O)ccc1O
inactive: all assays above

C1CCN2C[C@@H]3C[C@@H](CN4CCCC[C@@H]34)[C@H]2C1
not listed: [8] | [9] | [10]
inactive: all other assays above

C=C(C)C(=O)OC1CC(C)CC(C)(C)C1 (stereo not drawn)
inactive: all assays above

CC1=CC[C@H](CC=O)C1(C)C
inactive: all assays above

N#CCCOCCOCCC#N
inactive: all assays above

— PubChem BioAssay (Tox21)
